# Results with a measured potency or affinity are listed apart.
# Key:
# Klebsiella pneumoniae = conditions: Concentration 32 ug.mL-1;; ASSAY_TEST Inhibition of Bacterial Growth; detection method Absorption (OD600); MEDIA CAMHB; plate type 384well; NBS; CORNING #3640; time 18 hr
# Candida albicans = conditions: Concentration 32 ug.mL-1; ASSAY_TEST Inhibition of Fungal Growth; detection method Absorption (OD530)
# Cryptococcus neoformans = conditions: Concentration 32 ug.mL-1; ASSAY_TEST Inhibition of Fungal Growth; detection method Resazurin; Absorption (OD600-OD570); plate type 384well; NBS; CORNING #3640
Compound,Inhibition (Klebsiella pneumoniae) [%],Inhibition (Candida albicans) [%],Inhibition (Cryptococcus neoformans) [%]
Cn1c(=O)c2ccc(C(=O)NC3CCCC3)cc2n2c(SCc3c(F)cccc3Cl)nnc12,14.92,3.13,-23.81
CCCCc1ccc(NC(=O)Cn2nc3ccc(-c4ccc(C)c(C)c4)nn3c2=O)cc1,1.79,1.02,-8.31
N#CCn1nc2n(Cc3ccccc3)c(=O)c3ccc(C(=O)NC4CCCCC4)cc3n2c1=O,4.19,1.65,-13.83
N#Cc1ccc(NC(=O)Cn2nc3c(SCc4ccc(Cl)cc4)nccn3c2=O)cc1,12.55,4.94,-19.24
CCc1ccccc1NC(=O)Cn1nc2c(Sc3ccccc3CC)nccn2c1=O,12.45,3.69,-11.06
Cc1ccc(Cn2c(=O)c3ccccc3n3c(=O)n(CC#N)nc23)cc1,6.47,-0.23,-25
Cc1ccc(C)c(NC(=O)Cn2nc3ccc(-c4ccc(C)c(C)c4)nn3c2=O)c1,-9.48,0.94,-3.49
COc1cccc(-n2ccn3c(SCc4ccccc4C)nnc3c2=O)c1,8.9,2.6,-11.74
Cc1cccc(Sc2nc3ccccc3n3c(=O)n(CC(=O)Nc4c(C)cc(C)cc4C)nc23)c1,10.9,0.56,-23.88
COc1ccccc1NC(=O)Cn1nc2c3c4c(sc3ncn2c1=O)CCCC4,5.77,0.98,-22.92
C=Cc1ccc(CSc2nnc3c(=O)n(-c4ccc(Br)cc4)ccn23)cc1,3.16,0.16,-7.54
CC(C)Cn1c(=O)c2sccc2n2c(=O)n(CC(=O)N3CCC(Cc4ccccc4)CC3)nc12,-9.43,0.45,-94.76
Cc1c(Cl)cccc1-n1ccn2c(=O)n(Cc3cccc(F)c3)nc2c1=O,6.93,10.08,-17.54
CC(C)c1ccc(N(Cc2ccc(Cl)cc2)S(=O)(=O)c2cccn3cnnc23)cc1,9.01,2.08,-6.18
Cc1ccc(Sc2nccn3c(=O)n(CC(=O)Nc4ccc(Br)cc4)nc23)c(C)c1,5.96,-1.11,-6.8
Cc1nc(-c2ccccc2)cc2nn(CC(=O)Nc3ccc4c(c3)OCO4)c(=O)n12,6.91,0.14,-7.69
COc1ccc(N(Cc2cc(F)cc(F)c2)S(=O)(=O)c2ccc3nnc(C)n3c2)cc1,10.99,0.79,-7.83
CC(C)(C)Sc1ccc2nn(CC(=O)NCc3ccc(Cl)cc3)c(=O)n2n1,10.39,0.88,-9.66
Cc1nnc2c(SCC(=O)Nc3ccc(C#N)cc3)nc3ccccc3n12,5.06,-1.44,-16.12
O=c1c2sccc2n2c(=S)[nH]nc2n1CC1CCCO1 (stereo not drawn),6.97,-1.18,-5.63
CC(=O)c1cccc(NC(=O)Cn2c(=O)c3nnc(C(C)C)n3c3ccccc32)c1,4.91,5.31,-19.11

Compound,Inhibition (Klebsiella pneumoniae) [%],Inhibition (Candida albicans) [%],Inhibition (Cryptococcus neoformans) [%]
Cc1nnc2c(=O)n(CC(=O)Nc3ccccc3F)c3ccccc3n12,0.65,3.67,-6.39
O=C(Cn1nc2n(Cc3ccc(F)cc3)c(=O)c3ccccc3n2c1=O)Nc1ccc2c(c1)OCO2,8.5,5.19,-6.14
COC(=O)c1ccc(NC(=O)Cn2nc3nc(N4CCCCCC4)ccn3c2=O)cc1,12.29,5.24,-8.37
Cc1ccc(Cl)cc1N1CCN(C(=O)CCc2nnc3c4cc(-c5ccccc5)nn4ccn23)CC1,5.47,0.3,-6.62
COc1cccc(-n2ccn3c(SCC(=O)Nc4ccc(Cl)cc4)nnc3c2=O)c1,5.48,2.88,-10.21
CC(=O)c1cccc(NC(=O)CSc2nnc3ccc(C(=O)Nc4cccc(F)c4)cn23)c1,7.28,5.29,-6.79
O=S(=O)(c1ccc2nncn2c1)N(Cc1ccccc1F)c1ccc2c(c1)OCO2,9.89,1.66,-6.91
COC(=O)c1ccccc1NC(=O)Cn1nc2c3cc(-c4ccc(OC)cc4)nn3ccn2c1=O,20.11,0.77,-26.84
COc1cccc(CSc2nnc3c(=O)n(-c4ccc(Br)cc4)ccn23)c1,8.64,19.07,-13.83
CCC(Sc1nnc2c(=O)n(-c3cccc(OC)c3)ccn12)C(=O)Nc1cc(C)ccc1C (stereo not drawn),11.08,1.67,-10.57
O=C(Cn1nc2ccc(Sc3cccc(F)c3)nn2c1=O)Nc1cccc(C(F)(F)F)c1,3.15,0.5,-9.77
Cc1ccc(NC(=O)Cn2nc3c(Oc4ccccc4)nccn3c2=O)c(Cl)c1,-7.35,-1.78,-4
Cc1ccc(C)c(NC(=O)Cn2nc3c(N4CCCC(C)C4)nccn3c2=O)c1 (stereo not drawn),3.52,2.37,-8.1
Cc1nnc2ccc(S(=O)(=O)N(Cc3ccc(F)cc3)c3cc(F)cc(F)c3)cn12,9.19,0.51,-14.68
CCOc1ccccc1NC(=O)Cn1nc2c3cc(-c4ccc(Cl)cc4)nn3ccn2c1=O,12.1,2.9,-13.93
COc1cccc(Oc2nccn3c(=O)n(CC(=O)Nc4ccccc4C(F)(F)F)nc23)c1,12.08,1.07,-10.15
Cc1cc(C)c(NC(=O)Cn2nc3c(SC4CCCCC4)nccn3c2=O)c(C)c1,10.47,13.47,-24.78
COc1ccc(NC(=O)Cn2nc3c(N4CC(C)CC(C)C4)nccn3c2=O)c(OC)c1 (stereo not drawn),17.76,1.51,-7.52
O=c1n(Cc2cc(F)cc(F)c2)nc2ccc(-c3ccccc3)nn12,18.79,0.55,-16.53
COc1cccc(CN(c2ccc(F)cc2)S(=O)(=O)c2ccc3nnc(C)n3c2)c1,7.98,-0.17,-13.2
CCc1ccc(NC(=O)Cn2nc3c(Oc4cccc(OC)c4)nccn3c2=O)cc1,-4.18,2.5,-4.27

Compound,Inhibition (Klebsiella pneumoniae) [%],Inhibition (Candida albicans) [%],Inhibition (Cryptococcus neoformans) [%]
COc1ccc(-c2cc3c4nnc(SCC(=O)Nc5ccc(C#N)cc5)n4ccn3n2)cc1,5.83,1.48,-17.71
CCCCc1ccc(NC(=O)CSc2nc3ccccc3n3c(C(C)C)nnc23)cc1,2.68,2.13,-2.44
Cc1cccc(N(CC(=O)OC(C)(C)C)S(=O)(=O)c2cccn3c(C)nnc23)c1,8.25,2.37,-7.45
O=C(CSc1nnc2c(=O)n(-c3cccc(F)c3)ccn12)NCCc1ccccc1,-3.34,5.41,-10.18
COc1ccccc1-n1ccn2c(SCc3ccccc3F)nnc2c1=O,11.1,2.31,-5.25
COc1cccc(NC(=O)Cn2nc3c4c5c(sc4ncn3c2=O)CCCC5)c1,10.28,6.83,-22.51
CCc1nnc2c(S(=O)(=O)N(Cc3ccccc3C)c3ccc(Cl)cc3)cccn12,3.29,6.38,-5.94
CCOc1ccc(NC(=O)Cn2c(=O)c3nnc(C(C)C)n3c3ccccc32)cc1,4.3,1.75,-9.3
CC(C)c1ccc(NC(=O)CSc2nnc3c(=O)n(-c4ccccc4)ccn23)cc1,7.22,-0.59,-12.85
COc1ccccc1Cn1c(=O)c2sccc2n2c(=O)n(Cc3ccc(Br)cc3)nc12,3.07,-0.38,-8.06
CCc1nnc2c(S(=O)(=O)N(Cc3cccc(F)c3)c3ccc(F)cc3)cccn12,-0.41,1.06,-2.23
COc1cc(OC)c(NC(=O)Cn2nc3c(Oc4ccc(C)cc4)nccn3c2=O)cc1Cl,2,2.42,-3.76
COc1ccc(NC(=O)Cn2nc3c(Oc4ccccc4)nccn3c2=O)cc1OC,4.37,1.92,-7.08
Cc1ccc(Sc2nccn3c(=O)n(CC(=O)Nc4ccc(C)cc4Br)nc23)c(C)c1,10.73,2.86,-20.37
Cc1ccccc1Cn1nc2c(=O)n(-c3cccc(Cl)c3C)ccn2c1=O,2.06,0.54,-12.78
O=C(Cn1nc2c3cc(-c4ccc(Cl)cc4)nn3ccn2c1=O)Nc1ccc2c(c1)OCCO2,7.68,-1.89,-18.54
COc1ccc(NC(=O)CSc2nc3ccccc3n3c(C(C)C)nnc23)cc1Cl,5.17,1.87,-6.36
Cc1cc2nn(CC(=O)NC(C)C)c(=O)n2c(-c2ccc(C(F)(F)F)cc2)n1,3.27,1.65,-4.89
CCc1nnc2c(SCC(=O)Nc3cccc(Br)c3)nc3ccccc3n12,4.36,4.07,-27.47

# — ChEMBL document CHEMBL4513146, “CO-ADD screening of Karazin Kharkiv National University (Ukraine) compounds”
